According to PubChem BioAssay (NCATS):
Unmarked numbers belong to inactive results. Records with an inconclusive call do not appear. Active and inactive are the calls of the source. Calls follow the shape of the dose curve; as a rule, active = well fitted curve in the direction sought with a large enough effect; inconclusive = small, poorly fitted or top-dose-only effect, or another doubt; inactive = no such curve, though single readings can be large; an effect the other way counts as inactive or inconclusive.

molecular target: Cytochrome P450 2C9 (Homo sapiens) (UniProt P11712); assay: qHTS Assay for Inhibitors and Substrates of Cytochrome P450 2C9 (AID 883); conditions: recombinant CYP2C9, luciferin-H luminescence, 60 min; series mostly up to 11.4 µM; activity change, negative = inhibition: at the top concentration; also: nearly all actives have a fitted effect of over 60% in size; as to activity change, negative = inhibition: % is scaled to controls: 0 for no effect and ±100 for the full control effect
Sequence (P11712 whole entry, looked up): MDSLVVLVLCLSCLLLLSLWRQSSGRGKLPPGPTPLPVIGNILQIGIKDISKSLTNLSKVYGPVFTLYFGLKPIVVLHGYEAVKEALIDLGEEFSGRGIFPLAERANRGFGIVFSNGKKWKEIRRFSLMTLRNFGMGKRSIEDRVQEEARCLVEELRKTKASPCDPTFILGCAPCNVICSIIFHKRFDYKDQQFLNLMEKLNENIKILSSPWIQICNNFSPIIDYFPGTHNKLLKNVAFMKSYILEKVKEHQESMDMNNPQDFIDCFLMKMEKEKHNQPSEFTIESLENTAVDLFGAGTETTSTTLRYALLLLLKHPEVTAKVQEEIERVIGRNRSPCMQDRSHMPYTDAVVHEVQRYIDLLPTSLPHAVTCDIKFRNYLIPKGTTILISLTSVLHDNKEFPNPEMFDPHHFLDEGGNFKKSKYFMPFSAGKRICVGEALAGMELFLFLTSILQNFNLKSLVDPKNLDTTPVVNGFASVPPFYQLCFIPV
Method in brief: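 Human CYP2C9 (10nM) hydroxylated Luciferin-H (100uM, at its KM) to luciferin in 25mM KPO4. Compound was preincubated 10 min at 37C, then NADPH regeneration started a 60 min reaction at 37C. Luminescence was read after detection reagent, normalized to 57uM sulphaphenazole.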
Potency is read from the fitted curve at half-maximal effect.

| Structure (SMILES) | activity change, negative = inhibition | Potency |
| --- | --- | --- |
| O=C1c2cccc([N+](=O)[O-])c2C(=O)N1c1ncn[nH]1 | 34.4% |  |
| O=C1c2ccccc2C(=O)c2c1ccc(N1C(=O)c3ccccc3C1=O)c2-c1c(N2C(=O)c3ccccc3C2=O)ccc2c1C(=O)c1ccccc1C2=O | -1.95% |  |
| FC(F)(F)c1nc2nc(Cl)c(Cl)nc2n1CCCN1CCOCC1 |  | 2510 nM (active) |
| Cc1cc(N2CCOCC2)nc2ccc(Cc3ccc4nc(N5CCOCC5)cc(C)c4c3)cc12 |  | 3980 nM (active) |
| CN(C)CN1CSC(=S)N(CN(C)C)C1 |  | 3160 nM (active) |
| O=S1(=O)CCN(c2ccccc2CC(c2c[nH]c3ccccc23)c2c[nH]c3ccccc23)CC1 |  | 3160 nM (active) |
| Cc1cc(Cl)ccc1Nc1sc(C(=O)c2cc3cc(Cl)ccc3o2)c(N)c1C#N |  | 1260 nM (active) |
| C[C@@H](C(=O)O)/C(=C/c1ccc2c(c1)OCO2)C(=O)O |  | 2510 nM (active) |
| O=C(O)CSc1n[nH]c(=O)[nH]c1=O | 8.51% |  |

molecular target: Cytochrome P450 3A4 (Homo sapiens) (UniProt P08684); assay: qHTS Assay for Inhibitors and Substrates of Cytochrome P450 3A4 (AID 884); conditions: recombinant CYP3A4, Luciferin-PPXE luminescence; series mostly up to 57.1 µM; activity change, negative = inhibition: at the top concentration; also: nearly all actives have a fitted effect of over 50% in size; as to activity change, negative = inhibition: % is scaled to controls: 0 for no effect and ±100 for the full control effect
Sequence (P08684 whole entry, looked up): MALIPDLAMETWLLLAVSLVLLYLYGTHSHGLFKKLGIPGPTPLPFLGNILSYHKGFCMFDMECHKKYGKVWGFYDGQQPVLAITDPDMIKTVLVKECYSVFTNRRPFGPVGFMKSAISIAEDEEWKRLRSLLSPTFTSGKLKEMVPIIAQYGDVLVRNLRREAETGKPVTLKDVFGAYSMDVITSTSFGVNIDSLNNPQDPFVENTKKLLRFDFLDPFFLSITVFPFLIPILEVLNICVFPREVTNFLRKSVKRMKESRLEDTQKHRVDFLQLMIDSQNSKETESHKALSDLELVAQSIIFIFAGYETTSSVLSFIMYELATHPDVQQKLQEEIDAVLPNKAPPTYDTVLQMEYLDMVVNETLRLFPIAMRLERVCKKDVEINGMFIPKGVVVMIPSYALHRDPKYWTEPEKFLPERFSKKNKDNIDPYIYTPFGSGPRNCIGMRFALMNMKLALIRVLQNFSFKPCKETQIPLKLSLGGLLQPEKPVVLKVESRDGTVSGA
Method in brief: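 20 nM human CYP3A4 with 25 uM Luciferin-PPXE (at KM) in 200 mM KPO4, preincubated 10 min with compound; NADPH regeneration started a 60 min RT reaction. Luciferin detected by luminescence, normalized to 57 uM ketoconazole as full inhibition.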

| Structure (SMILES) | activity change, negative = inhibition | Potency |
| --- | --- | --- |
| O=c1[nH]c(SCc2ccccc2[N+](=O)[O-])nc2nc[nH]c12 | -21.6% [at 11.4 µM] |  |
| Cc1cc(N2CCOCC2)nc2ccc(Cc3ccc4nc(N5CCOCC5)cc(C)c4c3)cc12 | 91.2% [at 11.4 µM] |  |
| COCCn1c(=O)c(-c2cc(F)cc(F)c2)nc2cnc(Oc3ccc(OC)cc3)nc21 |  | 3160 nM (active) |
| O=c1c(-c2ccccc2)nc2cnc(Oc3ccccc3)nc2n1C1CC1 | 21.7% |  |
| NNC(=O)CCSc1ccccc1 |  | 3980 nM (active) |
| O=C(O)CSc1n[nH]c(=O)[nH]c1=O | -64.1% [at 11.4 µM] |  |

molecular target: Cytochrome P450 3A4 (Homo sapiens) (UniProt P08684); assay: qHTS Assay for Activators of Cytochrome P450 3A4 (AID 885); conditions: recombinant CYP3A4, Luciferin-PPXE luminescence, 60 min; series mostly up to 11.4 µM; activity change, positive = activation: at the top concentration; also: nearly all actives have a fitted effect of over 65% in size
Method in brief: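 Steps: enzyme/substrate mix dispensed; compound added, 10 min RT; NADPH regeneration solution added, 60 min RT; luciferin detection buffer stops reaction; 20 min later luminescence measured.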

| Structure (SMILES) | activity change, positive = activation | Potency |
| --- | --- | --- |
| O=C1c2cccc([N+](=O)[O-])c2C(=O)N1c1ncn[nH]1 | -48% |  |
| O=c1[nH]c(SCc2ccccc2[N+](=O)[O-])nc2nc[nH]c12 | -34.8% |  |
| Cc1[nH]c(N)nc(=S)c1CCCNc1ccccc1 | -39.2% |  |
| FC(F)(F)c1nc2nc(Cl)c(Cl)nc2n1CCCN1CCOCC1 | -32.9% |  |
| Cc1cc(N2CCOCC2)nc2ccc(Cc3ccc4nc(N5CCOCC5)cc(C)c4c3)cc12 |  | 3160 nM (active) |
| C[C@H](C(=O)c1ccncc1)c1ccccn1 | -39.6% |  |
| CC(C)(C)c1ccc(-c2nnc(SCc3ccc(Cl)cc3)n2-c2cccc(C(F)(F)F)c2)cc1 | -47.7% |  |
| CN(Cc1cc(Br)cc(Br)c1O)Cc1c(O)ccc2ccccc12 | -38.5% |  |
| O=S1(=O)CCN(c2ccccc2CC(c2c[nH]c3ccccc23)c2c[nH]c3ccccc23)CC1 | -51.6% |  |
| Cn1c(=O)c(CCc2ccccc2)nc2cnc(N3CCNCC3)nc21 | -40.5% [at 57.1 µM] |  |
| O=C(O)c1ccccc1-c1ccccc1C(=O)Nc1ccc2c(c1)[nH]c(=O)c1ccccc12 | -57.3% |  |
| COCCn1c(=O)c(-c2cc(F)cc(F)c2)nc2cnc(Oc3ccc(OC)cc3)nc21 | -76.3% [at 57.1 µM] |  |
| CC(C)[C@@H]1O[C@H](/C=C\c2ccccc2)OCC1(C)C | -33.3% |  |
| C[C@@H](C(=O)O)/C(=C/c1ccc2c(c1)OCO2)C(=O)O | -45.6% |  |
| S[C@@H]1CCCN(Cc2ccccc2)C1 | -38.4% |  |
| CC(=O)n1c(COS(C)(=O)=O)nc2ccccc21 | -45.7% |  |
| NNC(=O)CCSc1ccccc1 | -74.9% |  |
| Cc1ccc(CSC(N)=Nc2ccccc2)cc1C | -54.9% |  |

molecular target: Cytochrome P450 2D6 (Homo sapiens) (UniProt P10635); assay: qHTS Assay for Inhibitors and Substrates of Cytochrome P450 2D6 (AID 891); conditions: recombinant CYP2D6, luciferin-ME EGE luminescence; series mostly up to 11.4 µM; activity change, negative = inhibition: at the top concentration; also: nearly all actives have a fitted effect of over 60% in size;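 as to activity change, negative = inhibition: luciferin methyl ether substrate demethylated by CYP2D6 with NADPH regeneration; % is scaled to controls: 0 for no effect and ±100 for the full control effect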
Sequence (P10635 whole entry, looked up): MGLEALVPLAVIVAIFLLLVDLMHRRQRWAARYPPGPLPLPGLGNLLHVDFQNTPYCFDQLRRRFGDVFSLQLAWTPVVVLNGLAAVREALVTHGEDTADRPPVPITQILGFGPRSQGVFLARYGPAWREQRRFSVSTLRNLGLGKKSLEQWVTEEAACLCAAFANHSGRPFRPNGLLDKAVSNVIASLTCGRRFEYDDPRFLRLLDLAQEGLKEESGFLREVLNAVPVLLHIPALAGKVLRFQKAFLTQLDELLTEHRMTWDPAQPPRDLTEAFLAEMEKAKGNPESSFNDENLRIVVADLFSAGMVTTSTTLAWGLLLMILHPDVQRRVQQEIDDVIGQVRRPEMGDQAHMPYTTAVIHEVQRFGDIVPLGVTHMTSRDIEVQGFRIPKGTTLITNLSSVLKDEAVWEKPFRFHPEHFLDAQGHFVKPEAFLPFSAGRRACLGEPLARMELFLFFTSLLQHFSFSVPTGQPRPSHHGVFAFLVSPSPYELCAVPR
Method in brief: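 Human CYP2D6 (5 nM) with 30 uM Luciferin-ME EGE (at Km) in 100 mM KPO4, compound preincubated 10 min, then NADPH regeneration system for 60 min at room temperature. Luciferin read by luminescence; normalized to 1.43 uM quinidine.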

| Structure (SMILES) | activity change, negative = inhibition | Potency |
| --- | --- | --- |
| O=C1c2ccccc2C(=O)c2c1ccc(N1C(=O)c3ccccc3C1=O)c2-c1c(N2C(=O)c3ccccc3C2=O)ccc2c1C(=O)c1ccccc1C2=O | 4.75% |  |
| CC1(C)N=C(N)N=C(N)N1c1cccc(OCc2cccc(N)c2)c1 |  | 2510 nM (active) |
| CN(C)Cc1c[nH]c2nc[nH]c(=O)c12 | 24.5% |  |
| NS(=O)(=O)c1cc(C(=O)O)c(Cl)c([N+](=O)[O-])c1Cl | 27% |  |
| c1ccc2sc(SCN(C3CCCCC3)C3CCCCC3)nc2c1 |  | 1580 nM (active) |
| CC(C)(C)c1ccc(O)c(CN(Cc2cc(C(C)(C)C)ccc2O)C2CCCCC2)c1 |  | 501 nM (active) |
| CN(Cc1cc(Br)cc(Br)c1O)Cc1c(O)ccc2ccccc12 |  | 1580 nM (active) |
| CN(C)c1ncnc2c1ncn2CCn1cnc2c(N(C)C)ncnc21 | 12.7% |  |
| Clc1ccc(CSC2=NCCN2)cc1Cl |  | 3160 nM (active) |
| CN1CCN(CN2C(=O)C3C4C=CC(C3C2=O)C2C3C(=O)N(CN5CCN(C)CC5)C(=O)C3C42)CC1 (stereo not given) | 22.8% |  |
| NC[C@@H](O)CSCc1ccc(Cl)cc1 |  | 3160 nM (active) |
| S[C@@H]1CCCN(Cc2ccccc2)C1 |  | 794 nM (active) |
| c1ccc(CCN2CCN=C2Cc2ccccc2)cc1 |  | 126 nM (active) |
| O=C(O)CSc1n[nH]c(=O)[nH]c1=O | 0.151% |  |
| Cc1ccc(CSC(N)=Nc2ccccc2)cc1C |  | 794 nM (active) |
| c1cncc(CNCc2cccnc2)c1 | 21% |  |

molecular target: Cytochrome P450 2C19 (Homo sapiens) (UniProt P33261); assay: qHTS Assay for Inhibitors and Substrates of Cytochrome P450 2C19 (AID 899); conditions: recombinant CYP2C19, luciferin-H EGE luminescence; series mostly up to 11.4 µM; activity, negative = inhibition: at the top concentration; also: nearly all actives have a fitted effect of over 60% in size; as to activity, negative = inhibition: % is scaled to controls: 0 for no effect and ±100 for the full control effect
Sequence (P33261 whole entry, looked up): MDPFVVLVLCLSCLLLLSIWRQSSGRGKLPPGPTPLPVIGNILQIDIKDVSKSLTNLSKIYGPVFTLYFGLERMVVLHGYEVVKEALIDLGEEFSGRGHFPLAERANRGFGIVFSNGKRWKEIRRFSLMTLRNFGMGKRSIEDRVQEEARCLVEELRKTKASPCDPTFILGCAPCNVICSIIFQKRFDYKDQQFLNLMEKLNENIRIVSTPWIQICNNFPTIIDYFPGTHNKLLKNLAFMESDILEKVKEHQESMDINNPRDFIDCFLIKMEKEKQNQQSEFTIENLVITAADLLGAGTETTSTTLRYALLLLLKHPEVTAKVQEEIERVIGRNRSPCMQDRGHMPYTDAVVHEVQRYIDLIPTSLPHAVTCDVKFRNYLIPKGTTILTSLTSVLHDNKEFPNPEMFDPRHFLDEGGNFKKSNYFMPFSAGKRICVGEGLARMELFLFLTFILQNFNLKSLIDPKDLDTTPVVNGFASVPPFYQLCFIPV
Method in brief: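 Human CYP2C19 (5nM) with Luciferin-H EGE at 10uM (its KM) in 50mM KPO4 was preincubated with compound for 10 min at 37C. NADPH regeneration started a 60 min 37C reaction. Luciferin was read by luminescence, normalized to 57uM ketoconazole.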

| Structure (SMILES) | activity, negative = inhibition | Potency |
| --- | --- | --- |
| O=C1c2ccccc2C(=O)c2c1ccc(N1C(=O)c3ccccc3C1=O)c2-c1c(N2C(=O)c3ccccc3C2=O)ccc2c1C(=O)c1ccccc1C2=O | -2.03% |  |
| Cc1[nH]c(N)nc(=S)c1CCCNc1ccccc1 |  | 2000 nM (active) |
| NS(=O)(=O)c1cc(C(=O)O)c(Cl)c([N+](=O)[O-])c1Cl | 50.5% |  |
| CC(C)(C)c1ccc(O)c(CN(Cc2cc(C(C)(C)C)ccc2O)C2CCCCC2)c1 |  | 1580 nM (active) |
| CN(Cc1cc(Br)cc(Br)c1O)Cc1c(O)ccc2ccccc12 |  | 501 nM (active) |
| CN(C)CN1CSC(=S)N(CN(C)C)C1 |  | 3160 nM (active) |
| O=S1(=O)CCN(c2ccccc2CC(c2c[nH]c3ccccc23)c2c[nH]c3ccccc23)CC1 |  | 3160 nM (active) |
| CC(=O)[C@H](C(=N)C#N)C(=O)Nc1ccccc1 | -6.76% |  |
| S[C@@H]1CCCN(Cc2ccccc2)C1 |  | 3160 nM (active) |
| NNC(=O)CCSc1ccccc1 |  | 3980 nM (active) |
| O=C(O)CSc1n[nH]c(=O)[nH]c1=O | -27.1% |  |
